Screens deposited in PubChem by National Center for Advancing Translational Sciences (NCATS).
The sample as a whole holds a higher share of hits than the screen did.
Pf Dd2 growth: inhibitors of Plasmodium falciparum Dd2 growth. P. falciparum Dd2 growth, SYBR Green, 72 h. Potency, µM (doses to about 28.9 µM), hits mostly inhibitors. 120,000 tested, 4.3% active. AID 1347417; active = well fitted inhibition curve with a large enough effect; note: nearly all actives have a fitted effect of over 65% in size
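Readout: SYBR Green fluorescence, 485 nm excitation, 535 nm emission, after ~16 h lysis at 37C. Before that, Dd2-infected red cells (2.5% hematocrit) grew 72 h with compound, 29 uM top final concentration.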
Hits are given with their value; ! = not confirmed by another sample; [ ] = remark or other dose.

What do the screens show for `CCc1ccccc1NC(=O)c1ccc2c(c1)c(C)c(C)n2Cc1ccccc1`?
Pf Dd2 growth: 11.2µM

Results for COc1ccc(CC(=O)N[C@H]2[C@H](O)[C@H](O)C[C@@H]2c2ccc(C(F)(F)F)cc2)cc1 ?
Pf Dd2 growth: inactive

What do the screens show for `COCC(=O)NC[C@H]1COCc2nc3cc(C(=O)OC)ccc3n21`?
Pf Dd2 growth: inactive

What do the screens show for `CN1C(=O)C(CC(=O)NCC2CCN(Cc3cccc(F)c3)CC2)=C2CCCCC21` (stereo not drawn)?
Pf Dd2 growth: inactive

What do the screens show for `CCc1ccccc1NC(=O)CN1C(=O)c2cccnc2Sc2ccccc21`?
Pf Dd2 growth: inactive

How did CCCS(=O)(=O)N1CCC2(CC1)CN(C(C)=O)CC2COC (stereo not drawn) do in these assays?
Pf Dd2 growth: inactive

What do the screens show for `CCOCc1nc(C2CCCN(C(=O)c3ccoc3)C2)no1` (stereo not drawn)?
Pf Dd2 growth: inactive

How did O=[S+]1([O-])NC2(CCN(Cc3ccc(C(F)(F)F)cc3)C2)CNc2ccccc21 (stereo not drawn) do in these assays?
Pf Dd2 growth: inactive

Results for CNC(=O)c1cc(-c2cccc(OC)c2OC)cc2c1OCCN2Cc1cccnc1 ?
Pf Dd2 growth: 13µM

Results for COc1nccnc1NC1CCN(C(=O)c2ccccc2C)CC1 ?
Pf Dd2 growth: inactive[5.79 µM]

What do the screens show for `CCOC(=O)c1oc2ccc(S(=O)(=O)NCC3Cn4cccc4C(=O)N3C)cc2c1C` (stereo not drawn)?
Pf Dd2 growth: 13µM

What do the screens show for `CN1CCN(C(=O)Cc2cccn2-c2ccc(Cl)cc2)CC1`?
Pf Dd2 growth: inactive

How did CNc1ncccc1C(=O)N[C@H](c1cccs1)C1CC(O)C1 (stereo partly drawn) do in these assays?
Pf Dd2 growth: inactive

What do the screens show for `CC(C)N1CCC[C@H]1c1nc(-c2ccc(N3CCN(C)CC3)nc2)no1`?
Pf Dd2 growth: 10µM

Results for COc1ccc(CN2CCn3c(nn(-c4ccc(F)cc4F)c3=O)C2)cc1 ?
Pf Dd2 growth: inactive

What do the screens show for `COc1ccc(CNC(=O)c2cc3sccc3n2Cc2ccc(F)cc2)cc1`?
Pf Dd2 growth: inactive

Results for Cc1nc(N2CCCCC2)n(CC(=O)Nc2ccc(F)cc2)c(=O)c1C ?
Pf Dd2 growth: inactive

Results for COc1ccc(-c2nn(-c3ccccc3C)cc2CN2CCCOCC2)cc1F ?
Pf Dd2 growth: inactive

Results for O=C(C1CCCC1)N1Cc2ccccc2CC2(CCN(CC3CCOCC3)C2)C1 (stereo not drawn) ?
Pf Dd2 growth: 7.1µM

What do the screens show for `COc1cc(C(=O)N2CCN(CCc3ccncc3)CC2)cc(OC)c1OC`?
Pf Dd2 growth: inactive

How did CN1CCCn2nc(C(=O)N(C)Cc3cc(-c4cccs4)n[nH]3)cc2C1 do in these assays?
Pf Dd2 growth: inactive

Results for Cc1c(CN(C)c2cc(C3CC(O)C3)nc(N)n2)[nH]c2ccccc12 (stereo not drawn) ?
Pf Dd2 growth: inactive

How did CCOc1ccccc1NC(=O)CSc1nc2c(oc3ccccc32)c(=O)n1Cc1ccco1 do in these assays?
Pf Dd2 growth: inactive

Results for N#Cc1ccc(CN2CC[C@H](c3nnc(Cc4ccccc4)o3)C2)cc1 ?
Pf Dd2 growth: inactive

What do the screens show for `O=C1CC(c2ccccc2)N(C(=O)CNS(=O)(=O)c2ccc3c(c2)CCC3)CCCCCCN1` (stereo not drawn)?
Pf Dd2 growth: 11µM

How did COc1ccc(C2(C(=O)N3CCC(N4CC5CC(C4)[C@H]4CCCC(=O)N4C5)CC3)CC2)cc1 (stereo partly drawn) do in these assays?
Pf Dd2 growth: inactive

What do the screens show for `Cc1cn2nnc(C(=O)NCCCc3ccccc3)c2c(=O)[nH]1`?
Pf Dd2 growth: inactive

Results for O=C(NCc1ccccc1)N1CCN2C(=O)N(C3CCCCC3)C[C@H]2C1 ?
Pf Dd2 growth: inactive

Results for CC(C)c1nnc(C2CN(C(=O)CC3CCCC3)CC23CCOCC3)o1 (stereo not drawn) ?
Pf Dd2 growth: inactive

How did CC(=O)NC1(C)CN(Cc2ccc(-c3ccc(Oc4ccccc4)cc3)s2)C1 do in these assays?
Pf Dd2 growth: 4µM

How did CC(=O)N1CCC(Oc2ccccc2-c2nc(-c3ccccc3)no2)C1 (stereo not drawn) do in these assays?
Pf Dd2 growth: inactive

How did CCOc1ccc(CCNC(=O)c2nn(-c3ccc(OC)c(Cl)c3)c(=O)c3c2c2ccccc2n3C)cc1OCC do in these assays?
Pf Dd2 growth: 2.8µM

How did COCc1nnc2n1CCC(NC(=O)CCc1ccc(OC)cc1)CC2 (stereo not drawn) do in these assays?
Pf Dd2 growth: inactive

How did Cc1ccccc1-c1nc(N2CCOCC2)cc2c1CN(CC1CC1)C2=O do in these assays?
Pf Dd2 growth: inactive

How did O=C(CSc1nc2ccccc2c2nc(-c3ccccc3)nn12)Nc1ccc(Br)cc1 do in these assays?
Pf Dd2 growth: inactive

How did COc1ccc(CNC(=O)C[C@@H]2C[C@@H](C(C)C)[C@H](CC#N)C=C2C)cc1 do in these assays?
Pf Dd2 growth: inactive

What do the screens show for `COc1ccc(-c2noc(CSc3nnc(-c4ccncc4)n3-c3ccccc3)n2)cc1`?
Pf Dd2 growth: inactive

How did COc1ccc(CCNC(=O)c2cccc(Nc3nc4ccccc4nc3-n3nc(C)cc3C)c2)cc1OC do in these assays?
Pf Dd2 growth: inactive

How did Cn1c(Cn2cccn2)nnc1C1CCCN(C(=O)CCn2cnnn2)C1 (stereo not drawn) do in these assays?
Pf Dd2 growth: inactive

Results for COc1cc(CNCCOc2cccnc2)ccc1OCC(O)CN1CCSCC1 (stereo not drawn) ?
Pf Dd2 growth: inactive

What do the screens show for `COCC1CN(C(C)=O)CC12CCN(S(=O)(=O)c1cn(C)cn1)CC2` (stereo not drawn)?
Pf Dd2 growth: inactive

What do the screens show for `COc1cccc(CN2Cc3cc(NC(=O)c4cccs4)ccc3OCC2=O)c1`?
Pf Dd2 growth: inactive

What do the screens show for `COC(=O)CNC(=O)c1cc(C(C)(C)C)nc2c1cnn2C`?
Pf Dd2 growth: inactive

How did CCOC(=O)c1ccc2c(c1)N(Cc1cc(C)ccc1C)C(=O)c1ccccc1S2(=O)=O do in these assays?
Pf Dd2 growth: inactive

What do the screens show for `CCOc1ccc(-n2nc3ccc(NC(=O)c4ccc(C)cc4C)cc3n2)cc1`?
Pf Dd2 growth: inactive

How did COC(=O)C1=C(C)N=C2SC=C(CC(=O)NC3CC3)N2C1c1ccc(C)cc1C (stereo not drawn) do in these assays?
Pf Dd2 growth: inactive

What do the screens show for `COc1ccc(C2Cn3nnc(C(=O)Nc4cc(C)ccc4F)c3CO2)cc1` (stereo not drawn)?
Pf Dd2 growth: 11µM

How did Cc1cccn2c(=O)cc(COc3cccc(NC(=O)Nc4cccc(Cl)c4)c3)nc12 do in these assays?
Pf Dd2 growth: inactive

Results for COc1nc2c(cc1CNC(=O)c1ccc(F)cc1)C(=O)N(C1CCCC1)C2 ?
Pf Dd2 growth: inactive

Results for Cc1oc2ncnc(N3CCCCC3)c2c1C(=O)NCC1CCN(Cc2cccc(F)c2)CC1 ?
Pf Dd2 growth: inactive

What do the screens show for `CCOc1ccccc1NC(=O)Cn1c(=O)n(Cc2ccccc2)c(=O)c2c3c(sc21)CN(C(C)=O)CC3`?
Pf Dd2 growth: inactive

Results for CCCN1CCCC2(Cc3ccccc3CN(C(=O)CCCC(=O)O)C2)C1 (stereo not drawn) ?
Pf Dd2 growth: inactive

How did CNc1nccc(N2CCC(CC(=O)NCc3cc(OC)cc(OC)c3)CC2)n1 do in these assays?
Pf Dd2 growth: inactive

Results for O=C1NCCN1C1CCN(Cc2ccccc2)CC1 ?
Pf Dd2 growth: inactive

What do the screens show for `COc1ccc(S(=O)(=O)N2CCC3(CC2)CC(N(C)Cc2ccccc2)CCO3)cc1` (stereo not drawn)?
Pf Dd2 growth: 11µM

How did CCN1C(C(=O)c2ccccc2)=C(NC(=O)c2ccc(Cl)cc2)c2ccccc2S1(=O)=O do in these assays?
Pf Dd2 growth: 13µM

What do the screens show for `Cc1cn2nnc(C(=O)NC3CCCCCCC3)c2c(=O)[nH]1`?
Pf Dd2 growth: 7.9µM

What do the screens show for `COc1ccc(C(=O)N2C(C(=O)NC(C)C)COC23CCN(C(=O)c2ccc(F)cc2)CC3)cc1` (stereo not drawn)?
Pf Dd2 growth: inactive
